experiment: small-molecule microarray binders of probe aShh, primary screen, biochemical, biotinylated probe, 635/667 nm fluorescence (AID 1114); conditions: higher = more signal;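 further: probe is biotin-labelled aShh protein from a stem cell growth factor screen; measures binding of labelled protein to compounds printed on the slide; score merges feature fluorescence at 667 nm with signal-to-noise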

| Compound | composite z-score |
| --- | --- |
| CC(C)(C)OC(=O)CC[C@@]1(C(=O)NCc2ccccc2)N=C(c2ccc(OCCCO)cc2)O[C@@H]1c1ccccc1N=[N+]=[N-] | 0.232 |
| C=CC[C@@]1(C(=O)N2CCOCC2)N=C(c2ccc(OCCCO)cc2)O[C@@H]1c1ccccc1CN=[N+]=[N-] | 0.191 |
| COC(=O)[C@@]1(Cc2ccc(F)cc2)[C@H]2c3cc(C(=O)N4CCCC4)n(CCc4ccc(O)c(O)c4)c3C[C@H]2CN1C(=O)c1ccccc1 | 2.04 |
| CCOC(=O)C[C@H]1[C@H](OC(=O)c2cc3ccccc3oc2=O)[C@@H](NC(=O)c2ccc(-c3ccccc3)cc2)c2cc(OCCCO)ccc2N1C(=O)c1ccc2ccccc2n1 | -0.195 |
| COc1ccc([Si](C)(C)[C@H]2[C@H](CCn3cc([C@H](O)c4ccccc4)nn3)O[C@@]3(C(=O)N(Cc4ccc(N5C(=O)c6cccc7cccc5c67)cc4)c4ccccc43)[C@@H]2C)cc1 | -0.154 |
| C[C@@H]1NC(=O)[C@@]23C(=O)N[C@@H](Cc4ccccc4)C2[C@H](C)[C@@]2(C)O[C@H]2C3/C=C/C/C=C\CNC(=O)[C@@H]2CCCN2C1=O (some centres not stated) | -0.0553 |
| COC(=O)[C@@]1(Cc2ccccc2)[C@H]2c3cc(C(=O)N(C)C)n(Cc4c(CO)[nH]cc(C)c4=O)c3C[C@H]2CN1C(=O)c1ccccc1 | 0.061 |
| COC(=O)CCCCCCC(=O)Nc1ccc(NC(=O)CCCC[P+](c2ccccc2)(c2ccccc2)c2ccccc2)cc1 | -0.147 |

experiment: small-molecule microarray binders of probe aNog, primary screen, biochemical, biotinylated probe, 635/667 nm fluorescence (AID 1115); conditions: higher = more signal;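 further: probe is biotinylated aNog protein used at 0.15 µg/mL for 1 h at 4 C; z-score combines 667 nm fluorescence of each spot with its signal to noise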

| Compound | composite z-score |
| --- | --- |
| COc1ccc([Si](C)(C)[C@@H]2[C@@H](CC(=O)N3Cc4ccccc4C[C@H]3CO)O[C@]3(C(=O)N(C)c4ccccc43)[C@H]2C)cc1 | -0.0692 |
| O=C(N1CCCCC1)[C@@]1(CCS(=O)(=O)c2ccccc2)COC(c2ccc(OCCCO)cc2)=N1 | -0.489 |
| O=C1NC(=O)C2C1C=CC(C(O)CCc1ccccc1)N2Nc1ccc(Cl)cc1Cl (configuration not stated) | 1.04 |
| C=CCC(OC(C)=O)[C@@H]1[C@@H](N(Cc2cc3ccccc3o2)C(=O)c2ccc(-c3ccccc3)cc2)c2cc(OCCCO)ccc2N1C(=O)c1ccc2ccccc2c1 (some centres not stated) | -0.466 |
| CCOC(=O)C[C@H]1[C@H](OC(=O)Cc2ccc3c(c2)OCO3)[C@@H](NC(=O)Cc2ccc(OC)cc2)c2cc(OCCCO)ccc2N1C(=O)c1ccc2ccccc2n1 | -0.134 |
| COC(=O)c1c2oc(c1C(=O)OC)C(=O)N(Cc1ccccc1)Cc1cn(nn1)C[C@H](Cc1ccccc1)NC(=O)N[C@H](CO)CC2 | -0.359 |
| NC(N)=NCCCn1cc(CNC(=O)[C@@H](N)Cc2ccccc2)nn1 | 0.0472 |
| NC(=O)N1C(=O)C2C(C1=O)C1C=C(CCCO)C2C(c2cccs2)N1Cc1cccc(OC(F)(F)F)c1 (configuration not stated) | -0.0132 |
| CCOC(=O)C[C@H]1[C@H](OC(=O)c2cc3ccccc3oc2=O)[C@@H](NC(=O)Cc2ccc(OC)cc2)c2cc(OCCCO)ccc2N1C(=O)c1ccc2ccccc2n1 | 0.0023 |
| COCCOC(=O)N1C(=O)[C@@]2(c3cc(C#CC4=CCCCC4)ccc31)[C@H](c1ccc(OCCO)cc1)N1[C@H](c3ccccc3)[C@H](c3ccccc3)OC(=O)[C@H]1[C@@H]2C(=O)NC[C@H](O)c1ccccc1 | 0.802 |
| COC(=O)c1nc2oc1CC[C@@H](CO)NC(=O)N(C)Cc1cnnn1C[C@H](Cc1ccccc1)NC2=O | -0.321 |
| CN1C(=O)C2C=CC(C(O)COCc3ccccc3)N(N(c3ccccc3)c3ccccc3)C2C1=O (configuration not stated) | 0.773 |
| COc1cc2c(cc1O)C(C)N(Cc1ccc([N+](=O)[O-])o1)CC2 (configuration not stated) | -0.335 |
| C=CCOC(=O)[C@H]1[C@@H]2C(=O)O[C@@H](c3ccccc3)[C@@H](c3ccccc3)N2[C@@H](c2ccc(OCCOC(=O)[C@@H]3C[C@@H]4C(=O)N[C@@H](CCCCN(C)C)C(=O)N4[C@@H]3c3ccc(O)cc3)cc2)[C@]12C(=O)Nc1ccccc12 | -0.106 |
| CCOC(=O)C1=C[C@@H](c2ccccc2)N(S(=O)(=O)c2ccc(C)cc2)[C@H]1c1ccccc1Cl | -0.0784 |
| C[N+](C)(C)CCCCCCNC(=O)[C@H]1C[C@H]2C(=O)NCC(=O)N2[C@H]1c1ccc(O)cc1 | -0.507 |
| COc1cc(CO)cc(I)c1O[C@H]1C=C(C(=O)NCCO)C[C@@H](NCc2ccc(F)cc2)[C@@H]1O | -0.506 |
| COC1OC[C@]2(C)[C@H]3C4=C(CN2C(=O)OC(C)(C)C)[C@H](C)C(CO)C(CO)C4CC[C@@H]13 (some centres not stated) | 1.04 |
| O=C1O[C@H](c2ccccc2)[C@H](c2ccccc2)N2[C@H]1[C@@H](C(=O)Nc1nc3ccccc3s1)[C@]1(C(=O)Nc3ccc(C#CCCO)cc31)[C@H]2c1ccc(O)cc1 | -0.28 |

— PubChem BioAssay
